# Platelet DG rel: modulates dense granule release in human platelets; AID 1663; inhibition, %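 (compounds screened at 7.5 µM in platelet-rich plasma)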; human platelet-rich plasma, SFLLRN dense granule ATP release, luminescence; 300,000 compounds, 0.22% hits;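 active means mean replicate score, as percent of positive control, at or above 50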
# HSF-1 act: increases HSF-1 driven luciferase reporter signal; NIH3T3-HGL HSF-1 luciferase reporter, MG132, 8 h; 100% = twice DMSO control signal; activation, % at 9 µM; 300,000 compounds, 1.7% hits; AID 504408;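 active means mean replicate activation of at least 50% with a set share of replicates each reaching 50%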;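 further: 0% = median of the neutral control wells and 100% = twice that signal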
# MPTP block: permeability transition pore inhibition; isolated mouse mitochondria, Ca2+ swelling absorbance, 30 min; inhibition, % at 10 µM; 360,000 compounds, 1.4% hits;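 active means inhibition of 50% or more, scaled per plate between neutral and stimulator controls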;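 further: 0% = DMSO wells given calcium and 100% = 1 mM EGTA wells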
# HSF1 inhib: HSF1 inhibition; activity change, negative = inhibition, % at 7.5 µM (by protocol); 300,000 compounds, 0.77% hits; NIH3T3-HGL HSE-luciferase, MG132-induced, luminescence 8 h; active compounds read low; AID 2098;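 active means more than half of replicate wells show activity change below -50%, luminescence cut by over half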;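 further: luciferase reports HSF-1 transcriptional activity via heat shock element; 0% = median of DMSO wells and -100% = zero luminescence signal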
# dFosB act: activators of mouse delta FosB homodimer; 340,000 compounds, 0.99% hits; activation, % at 25 µM; purified delta FosB, TAMRA-CDK5 oligo fluorescence polarization; percent of positive-control signal above neutral wells; AID 493131;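 active means mean activation above about 17%, with every replicate also reaching it, limit read from the data, passing the limit was not always enough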
# Target sequence (P13346 whole entry, looked up): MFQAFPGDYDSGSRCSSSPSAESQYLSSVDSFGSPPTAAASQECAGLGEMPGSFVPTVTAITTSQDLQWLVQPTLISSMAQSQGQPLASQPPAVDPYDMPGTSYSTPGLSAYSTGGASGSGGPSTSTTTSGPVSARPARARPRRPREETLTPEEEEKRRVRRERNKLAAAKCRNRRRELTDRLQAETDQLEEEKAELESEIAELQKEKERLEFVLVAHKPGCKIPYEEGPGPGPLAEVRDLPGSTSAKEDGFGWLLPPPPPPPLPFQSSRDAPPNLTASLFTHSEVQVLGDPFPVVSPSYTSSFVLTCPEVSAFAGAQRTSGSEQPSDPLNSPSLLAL
# HSP90 refold inh: blocks HSP90-mediated luciferase refolding in reticulocyte lysate; Rabbit reticulocyte lysate, luciferase refolding luminescence, 3 h; AID 1789; inhibition, % at 5.6 µM; 290,000 compounds, 0.91% hits;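 active means inhibition above the screen-wide mean plus 3 SD, computed separately per campaign, cut at about 16% in these data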;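 further: 0% = DMSO wells and 100% = 60 µM geldanamycin wells; inhibitors lower the luminescence because luciferase stays unfolded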
# Starred values were filed as active, the others as inactive; nt = no result shown. Sampled rows, rich in hits. Any-hit rate of the full collection: about 4.9%.
SMILES,Platelet DG rel,HSF-1 act,MPTP block,HSF1 inhib,dFosB act,HSP90 refold inh
COc1ccc(-c2nnc(Nc3ccc(CC(N)=O)cc3)c3ccccc23)cc1,7.5,56.8*,0.0,28.2,-6.2,-0.4
CC(=O)c1ccc(OCc2cc(C(=O)N3CCC(Oc4ccccc4C)CC3)no2)cc1,-1.7,0.6,-0.7,-1.1,-18.2,3.7
O=C(Nc1cccc(Cl)c1Cl)c1snnc1-c1ccccc1,7.9,-88.7,3.5,-86.3*,-11.4,1.9
O=C(NCc1ccccn1)c1cc(-c2ccc(-c3ccccc3)cc2)nc2ccccc12,0.5,83.6*,2.5,28.6,-12.0,-0.2
CC1CC(C)CN(C(=O)c2ccc3c(=O)n(Cc4ccc5c(c4)OCO5)c(=S)[nH]c3c2)C1 (stereo not given),-0.2,65.3*,24.8,23.3,-4.8,-2.8
Cc1nn(C)c(Oc2ccccc2)c1CCNS(=O)(=O)c1ccc(Cl)cc1,-2.5,55.2*,26.2,8.7,-10.3,0.2
COc1ccc([C@H]2N[C@]3(CCCN(Cc4ccc(C)cc4)C3=O)[C@H]3C(=O)N(C)C(=O)[C@@H]23)cc1,nt,nt,-0.7,nt,nt,nt
O=C(c1cc2cc(Cl)ccc2[nH]1)N1CCN(Cc2ccc3c(c2)OCO3)CC1,10.7,15.6,0.0,11.7,-3.7,-1.1
CNC(=S)Nc1cc(C)ccc1OC(F)F,4.6,11.9,-0.9,0.9,0.3,-3.1
COc1ccc2c(c1OC)C(=O)OC2C1c2c(cc3c(c2OC)OCO3)CCN1C (stereo not given),-2.6,6.5,0.8,-4.0,0.1,3.1
CC(C)Oc1ccc(CN2CCC(n3nccc3NC(=O)C3CC3)CC2)cc1,-1.1,2.9,0.6,-0.6,-7.4,1.3
CCOCCCNC(=O)c1cc(C)nn1-c1ccccc1,23.1,-78.3,-1.7,-72.1*,-0.1,-5.7
CCOc1ncccc1C(=O)NCCc1ccc(Cl)cc1,-3.9,20.3,0.4,8.0,-5.6,0.8
Cc1ccc(C)c(N2CCN(S(=O)(=O)c3ccc4c(c3)OCCO4)CC2)c1,57.0*,11.3,47.6,-1.8,-4.0,3.7
COc1ccc(/C=C/C(=O)C23CC4CC(CC(C4)C2)C3)cc1CN1CCOCC1,-3.5,122.1*,-1.1,63.8,-9.8,1.4
COc1ccc2c(C)c(CCC(=O)NCCCN3CCCC3=O)c(=O)oc2c1C,0.4,11.2,-0.4,15.3,-3.0,-0.1
COc1ccc(C(=O)N2CCCN(C)CC2)cc1S(=O)(=O)N1CCCc2ccccc21,1.1,-3.7,0.1,3.4,-6.0,-2.0
Cc1ccc(C(=O)C(C(=O)/C=C/c2ccccc2)=C2SCCCS2)cc1,3.9,135.8*,-2.0,95.2,-7.4,4.5
CCCCn1c(N)c(N(CCC(C)C)C(=O)COC(=O)c2ccc([N+](=O)[O-])s2)c(=O)[nH]c1=O,nt,nt,-1.6,nt,-7.1,nt
CC(=O)N/N=C(/C)c1ccc(NC(=O)c2csc(C)c2C)cc1,-3.3,70.9*,1.1,42.7,-5.8,0.8
COc1ccc(NC(=O)CCc2nc(-c3ccc(C)cc3)no2)cc1Cl,7.9,2.6,19.8,17.7,0.0,0.3
Cc1ccc(C(C(=O)NC(C)(C)C)N(Cc2cccs2)C(=O)c2ccc3c(c2)OCCO3)cc1 (stereo not given),-4.8,14.1,-0.9,7.1,-9.1,5.8
COC(=O)C1=C(C)NC2=C(C(=O)CCC2)C1c1cn(Cc2ccc(Br)cc2)nc1-c1ccccc1 (stereo not given),-1.8,24.2,2.4,5.7,-11.1,-2.1
CC[C@H](C)/C=C(C)/C=C/C(=O)Cc1cc(O)c(C)c(O)c1C=O,6.1,78.3*,0.9,44.5,-16.8,nt
Cc1csc2nc(CSc3nc4ccccc4o3)c(Br)n12,-0.5,110.4*,-0.1,92.6,-18.0,-0.2
OCC1CCCN(C(=S)Nc2ccc(Nc3ccccc3)cc2)C1 (stereo not given),-0.5,74.2*,-1.0,33.6,-3.1,-0.1
CCCC(=O)Nc1ccc(Cl)c(NC(=O)c2ccc([N+](=O)[O-])cc2Cl)c1,-12.7,-72.6,-2.1,-63.7*,-8.5,0.1
Cc1occc1C(=O)Nc1cc(C(F)(F)F)ccc1Cl,-2.6,-71.2,1.0,-65.3*,-6.6,-2.7
COc1ccccc1N1CCN(/N=C\c2ccc(C)o2)CC1,-7.4,63.2*,-0.5,30.8,-0.7,-1.9
COc1cc(/C=N/Nc2nc3ccccc3[nH]2)ccc1O,-3.1,344.4*,-0.1,333.2,-2.5,-3.1

# Source: PubChem BioAssay (several laboratories)
